Assay results published in the supplement of paper PMC12494721.
Structures can show the parent of a compound that is named as a salt.

What was measured:
Details in all cases: incubation time: 27 h, anaerobic, 37 °C;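 for the amine columns active = adjusted P below 0.05 in both replicates with a change the same way and a mean fold change under 0.8 or over 1.25; inactive = the rest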
[1] = test system: Clostridium sporogenes DSM 1664; experiment: growth (OD595) fold change vs plate DMSO controls (fold change (ratio)); higher = more growth
Summary of the method: (§1)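 Each value is the mean of 2 biological replicates, and fold changes above 1.5 were set to NA. The underlying readings were taken at 595 nm from shaken anaerobic mGAM cultures in 96-well plates after 27 h at 37 °C. They were blank-subtracted, corrected for compound background using 20 µM compound solutions in water, and converted to OD with a calibration factor of 5. Growth is the fold change relative to the median of the plate DMSO controls.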

[2] = test system: Escherichia coli IAI1; experiment: as above
Summary of the method: as §1

[3] = test system: Klebsiella aerogenes DSM 30053; experiment: as above
Summary of the method: as §1

[4] = test system: Ruminococcus gnavus DSM 108212; experiment: as above
Summary of the method: as §1

[5] = test system: Klebsiella aerogenes DSM 30053; experiment: fold change of Histamine concentration vs plate DMSO controls (fold change (ratio)); higher = more amine produced, active = hit call of the paper (significant change in both replicates, either direction)
Summary of the method: (§2)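 Amines were quantified by LC–triple-quadrupole MS in dynamic MRM mode against external calibration curves, with drift correction within each batch. The samples were whole anaerobic mGAM cultures of four gut bacterial strains, grown for 27 h at 37 °C in 80 µL wells and extracted with cold acetonitrile/methanol with 0.1% formic acid, then centrifuged. Values are reported as fold change over DMSO controls on the same plate. The mean of 2 biological replicates is given.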

[6] = test system: Clostridium sporogenes DSM 1664; experiment: fold change of Tryptamine concentration vs plate DMSO controls (fold change (ratio)); higher = more amine produced, active = hit call of the paper (significant change in both replicates, either direction)
Summary of the method: as §2

[7] = test system: Ruminococcus gnavus DSM 108212; experiment: as above
Summary of the method: as §2

[8] = test system: Escherichia coli IAI1; experiment: fold change of Putrescine concentration vs plate DMSO controls (fold change (ratio)); higher = more amine produced, active = hit call of the paper (significant change in both replicates, either direction)
Summary of the method: as §2

[9] = test system: Klebsiella aerogenes DSM 30053; experiment: as above
Summary of the method: as §2

[10] = test system: Escherichia coli IAI1; experiment: fold change of Cadaverine concentration vs plate DMSO controls (fold change (ratio)); higher = more amine produced, active = hit call of the paper (significant change in both replicates, either direction)
Summary of the method: as §2

[11] = test system: Klebsiella aerogenes DSM 30053; experiment: as above
Summary of the method: as §2

[12] = test system: Ruminococcus gnavus DSM 108212; experiment: fold change of 2-Phenylethylamine concentration vs plate DMSO controls (fold change (ratio)); higher = more amine produced, active = hit call of the paper (significant change in both replicates, either direction)
Summary of the method: as §2

Row | SMILES | growth [1] | growth [2] | growth [3] | growth [4] | fold change of Histamine concentration [5] | fold change of Tryptamine concentration [6] | fold change of Tryptamine concentration [7] | fold change of Putrescine concentration [8] | fold change of Putrescine concentration [9] | fold change of Cadaverine concentration [10] | fold change of Cadaverine concentration [11] | fold change of 2-Phenylethylamine concentration [12]
1 | CC(=O)Oc1cc(C(C)C)c(OCCN(C)C)cc1C [Moxisylyte hydrochoride] (20 µM) | 1.11 | 1.04 | 1.03 | 1.22 | 0.989 (inactive) | 0.957 (inactive) | 1.04 (inactive) | 0.997 (inactive) | 1.03 (inactive) | 0.986 (inactive) | 1 (inactive) | 0.982 (inactive)
2 | CC(=O)O[C@]1(C(C)=O)CC[C@H]2[C@@H]3C=C(C)C4=CC(=O)CC[C@@H]4[C@H]3CC[C@@]21C [Nomegestrol acetate] (20 µM) | 1.01 | 1.05 | 1.05 | 1.25 | 0.943 (inactive) | 1.01 (inactive) | 1.03 (inactive) | 1.03 (inactive) | 1 (inactive) | 0.946 (inactive) | 1.03 (inactive) | 1.02 (inactive)
3 | N=C(N)NCCN1CCCCCCC1 [Guanethidine sulfate] (20 µM) | 1.13 | 0.988 | 1.1 | 0.933 | 0.834 (inactive) | 1.07 (inactive) | 1.1 (inactive) | 0.97 (inactive) | 0.953 (inactive) | 0.9 (inactive) | 1.04 (inactive) | 1.11 (inactive)
4 | CN[C@@H]1[C@@H](O)[C@@H](O[C@@H]2[C@@H](O)[C@H](O[C@H]3OC(CN)=CC[C@H]3N)[C@@H](N)C[C@H]2N)OC[C@]1(C)O [Sisomicin sulfate] (20 µM) | 0.97 | 0.99 | 0.992 | 0.942 | 0.971 (inactive) | 0.984 (inactive) | 1.02 (inactive) | 1 (inactive) | 0.998 (inactive) | 0.996 (inactive) | 1 (inactive) | 1.04 (inactive)
5 | CCCCCN(CCCCC)C(=O)C(CCC(=O)O)NC(=O)c1ccc(Cl)c(Cl)c1 (centres undefined) [Lorglumide sodium salt] (20 µM) | 0.981 | 1.02 | 1.02 | 1.01 | 0.987 (inactive) | 0.763 (active) | 0.94 (inactive) | 1.07 (inactive) | 1.01 (inactive) | 1.03 (inactive) | 1.01 (inactive) | 0.919 (inactive)
6 | OC(Cn1cncn1)(Cn1cncn1)c1ccc(F)cc1F [Fluconazole] (20 µM) | 0.908 | 0.984 | 1.01 | 1.04 | 0.956 (inactive) | 1.05 (inactive) | 1.01 (inactive) | 0.989 (inactive) | 1.01 (inactive) | 1.01 (inactive) | 1.02 (inactive) | 0.959 (inactive)
7 | Cc1[nH]cnc1CN1CCc2c(c3ccccc3n2C)C1=O [Alosetron hydrochloride] (20 µM) | 1.17 | 0.97 | 1.02 | 1.13 | 0.979 (inactive) | 1.04 (inactive) | 0.996 (inactive) | 0.971 (inactive) | 1.02 (inactive) | 0.945 (inactive) | 1.01 (inactive) | 0.975 (inactive)
8 | Cc1ccccc1C(=O)Nc1ccc(C(=O)N2CCCC(O)c3cc(Cl)ccc32)c(C)c1 (centres undefined) [Tolvaptan] (20 µM) | 1.16 | 0.991 | 0.985 | 1.06 | 1.05 (inactive) | 0.919 (inactive) | 0.964 (inactive) | 0.955 (inactive) | 1.01 (inactive) | 0.995 (inactive) | 1 (inactive) | 0.924 (inactive)
9 | CCOc1nc2cccc(C(=O)OCc3oc(=O)oc3C)c2n1Cc1ccc(-c2ccccc2-c2noc(=O)[nH]2)cc1 [Azilsartan medoxomil] (20 µM) | 1.04 | 1 | 0.984 | 1.1 | 1.04 (inactive) | 1.01 (inactive) | 1.07 (inactive) | 1.02 (inactive) | 1.01 (inactive) | 0.997 (inactive) | 0.999 (inactive) | 1.03 (inactive)
10 | CC[C@H](C)C(=O)O[C@H]1C[C@@H](C)C=C2C=C[C@H](C)[C@H](CC[C@@H]3C[C@@H](O)CC(=O)O3)[C@H]21 [Lovastatin] (20 µM) | 1.13 | 1 | 0.995 | 1.16 | 1.05 (inactive) | 0.945 (inactive) | 0.995 (inactive) | 0.975 (inactive) | 1.02 (inactive) | 1.01 (inactive) | 0.999 (inactive) | 0.984 (inactive)
11 | Cn1cnc2c1c(=O)[nH]c(=O)n2C [Theobromine] (20 µM) | 1.19 | 1 | 1.04 | 1.11 | 0.986 (inactive) | 1.11 (inactive) | 1.05 (inactive) | 0.998 (inactive) | 0.991 (inactive) | 0.982 (inactive) | 1 (inactive) | 1.04 (inactive)
12 | CCCC1C(=O)N2C(N(C)C)=Nc3ccc(C)cc3N2C1=O (centres undefined) [Azapropazone] (20 µM) | 1.1 | 1 | 0.964 | 1.01 | 1.08 (inactive) | 1.09 (inactive) | 0.961 (inactive) | 0.996 (inactive) | 1 (inactive) | 0.997 (inactive) | 0.978 (inactive) | 0.91 (inactive)
